Reference: PubChem BioAssay (NCI)
About 83,000 compounds went through this panel and 20% of them were active in at least one assay; those are over-represented in the sample as a whole.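 A percent growth of 40 corresponds to 60% growth inhibition; 0 means no net growth; -100 means all cells died. Active threshold: below 10.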 A number with no mark means an inactive call. The source made the active and inactive calls.

Experiments:
Test in all cases: NCI-60 one-dose screen, 48 h (100 = growth as untreated, 0 = no growth, -100 = all killed)
Conditions in all cases: 10 µM unless noted
T-47D breast = system: T-47D breast
BT-549 breast = system: BT-549 breast
MDA-MB-435 melanoma = system: MDA-MB-435 melanoma
SW-620 colon = system: SW-620 colon
MCF7 breast = system: MCF7 breast
HCT-116 colon = system: HCT-116 colon
HCC-2998 colon = system: HCC-2998 colon
KM12 colon = system: KM12 colon

Structure (SMILES)	growth (T-47D breast)	growth (BT-549 breast)	growth (MDA-MB-435 melanoma)	growth (SW-620 colon)	growth (MCF7 breast)	growth (HCT-116 colon)	growth (HCC-2998 colon)	growth (KM12 colon)
O=C(Nc1cccc(-n2cc(-c3ccncc3)c(-c3ccc(Cl)c(O)c3)n2)c1)Nc1cccc(C(F)(F)F)c1	18.5%	36%	15.6%	28.5%	10.3%	9.75% (active)	40.1%	2.46% (active)
O=[N+]([O-])c1cccc(-c2nc3sccn3c2-c2ccnc(NCCCNS(=O)(=O)c3ccc(C(F)(F)F)cc3)n2)c1	-1.61% (active)	30.3%	18.4%	66.6%	14.9%	30.5%	52.9%	23.9%
NC1=C(/C(N)=N/O)C(c2ccccc2)c2ccc3ccccc3c2O1 (stereo unspecified)	54.5%	28%	-56.2% (active)	23%	9.02% (active)	6.57% (active)	11.8%	11.1%
CCN(CC)CCCNc1nccc2ccc(Cl)cc12	106%	92.8%	103%	104%	94%	84.9%	106%	111%
CN(C)c1cccc2c(S(=O)(=O)/N=C(\N)Nc3nc4ccccc4s3)cccc12	39.6%	47.5%	-11.5% (active)	31%	29.6%	42.4%	70.4%	35.7%
COc1ccc(-c2c(-c3cc(OC)c4c(c3)OCO4)noc2N)cc1	37.3%	20.7%	-38.9% (active)	21%	14.2%	6.02% (active)	15.8%	3.59% (active)
CC1=NC2=CC=CC3=NC(C(Cl)(Cl)Cl)=NC(=N1)N23	61.4%	45.9%	77.9%	78.4%	62.7%	68.3%	57.5%	85.5%
C[n+]1c(/C=C/c2c(O)ccc3ccccc23)ccc2ccccc21	26.6%	27.9%	25.6%	17%	15.9%	-13.9% (active)	59.8%	38.7%
Cc1ccc(S(=O)(=O)/C(=C\c2ccc(Cl)cc2)C(=O)c2ccccc2)cc1	95.3%	102%	88.7%	106%	82.3%	106%	107%	111%
COc1ccc(/C=C2\Oc3cc(OCCCN4CCCC4)ccc3C2=O)c(OC)c1	99%	95.4%	97%	33.5%	44.4%	10.6%	86.3%	67.1%
Cc1cc(C2=NNC(=O)Cc3cc4c(cc32)OCCO4)cc(C)c1N	46.1%	30.7%	-12.6% (active)	26.5%	16.7%	20.4%	48.8%	24%
COc1ccc(-c2ccc(C)n2-c2ccc(-c3nc4cc(Cl)ccc4s3)cc2)cc1	66.8%	116%	95.1%	103%	48.3%	97.4%	92.3%	89.1%
COC(=O)C(Sc1ccc(Cl)cc1)C1SC(=S)N(Cc2ccccc2)C1=O (stereo unspecified)	81.7%	84.1%	90.4%	98.3%	77.2%	89.7%	103%	99.6%
COc1cc(C(=O)/C=C/c2ccc3nc(-c4cc(F)cc(F)c4)sc3c2)cc(OC)c1OC	102%	95.3%	106%	104%	97.5%	87%	93.1%	108%
CCCCCCCC/C=C/CCCCCCCC1=NC(C)(C)CN1C(C)(C)CO	-10.2% (active)	76.3%	-18.9% (active)	-85.1% (active)	-44.3% (active)	-99.4% (active)	-93.4% (active)	-91.5% (active)
NC1=NN(O)C2=CC([N+](=O)[O-])C=CC2=N1 (stereo unspecified)	101%	104%	109%	110%	96.1%	107%	97.2%	103%

Structure (SMILES)	growth (T-47D breast)	growth (BT-549 breast)	growth (MDA-MB-435 melanoma)	growth (SW-620 colon)	growth (MCF7 breast)	growth (HCT-116 colon)	growth (HCC-2998 colon)	growth (KM12 colon)
CCCCN(CCCC)c1ccc(C(=N)c2ccc(N(CCCC)CCCC)cc2)cc1	-31.3% (active)	-7.68% (active)	-72.4% (active)	-84% (active)	-85.5% (active)	-99.9% (active)	-96.7% (active)	-95.1% (active)
COc1cccc(/C=C2\Oc3cc(OCCCN4CCCC4)ccc3C2=O)c1	88.1%	92.6%	99.2%	92.2%	51.2%	21.1%	85.5%	83.8%
Cn1ncc2c(Sc3ccc(Cl)cc3)ncnc21	76.1%	62.1%	92.3%	100%	87.4%	103%	85.7%	95.6%
COc1ccc(-c2ccc(-c3ccc(-c4ccc(C(=N)N)cc4)s3)s2)cc1OC	28.5%	98.3%	88.2%	-40.8% (active)	-19.8% (active)	27.5%	-68.6% (active)	-42.5% (active)
CCOC(=O)c1ccc(NC(=O)N2CC(C)OC(C)C2)cc1 (stereo unspecified)	94.4%	97.8%	105%	106%	96.4%	102%	105%	108%
CCOC(=O)CN1/C(=N/c2sc3c(c2C(=O)OCC)CCN(C(=O)OCC)C3)SC(=O)/C1=C\C(=O)OC	30.8%	89.4%	99.7%	71.6%	49.3%	71.6%	94.4%	97.4%
COc1ccc(S(=O)(=O)n2cc(C(=O)C(=O)Nc3ccncc3)c3ccccc32)cc1F	67.9%	77%	58%	83.3%	69.8%	69.5%	73.5%	75%
Clc1cc(Cl)cc(-c2ccc(-c3ccc(/C=N/NC4=NCCN4)cc3)s2)c1	56.4%	94.3%	25.8%	-59.7% (active)	16%	-10.4% (active)	19.3%	-2.85% (active)
Cc1[nH]c2ccc(F)cc2c1CCNC(=O)C1CCN(C(=O)c2ccccc2)CC1	68.9% [25 µM]	93.5% [25 µM]	96.7% [25 µM]	96.5% [25 µM]	93.9% [25 µM]	93.3% [25 µM]	104% [25 µM]	95.6% [25 µM]
N[C@@H]1CCN(C(=O)c2cc3cc(Cl)c(F)c(F)c3[nH]2)C1	82.2%	1.7% (active)	97.3%	96.6%	94.5%	92.8%	96.1%	98.8%
CCN(CC)CCCC(C)Nc1c2ccc(Cl)cc2nc2cc(OC)c(OC)cc12 (stereo unspecified)	61.9%	55.3%	-81.8% (active)	-25.2% (active)	0.0607% (active)	-42.5% (active)	18.1%	8.52% (active)
COc1cc(-c2nn(-c3cccc(NC(=O)Nc4ccc(Cl)c(C(F)(F)F)c4)c3)cc2-c2ccncc2)ccc1Cl	0.618% (active)	7.16% (active)	-52.3% (active)	15.4%	0.143% (active)	5.3% (active)	8.88% (active)	2.88% (active)
CCCC(=O)Oc1ccc(/C(=C(\C)c2ccccc2)c2ccc(OCCN(CC)CC)cc2)cc1	46.8%	78.7%	73.3%	84.5%	34.5%	47.8%	83.2%	79.5%
COc1ccc(/C(C#N)=C/c2cc(OC)c(OC)c(OC)c2)cc1	44.1%	40.7%	-48.8% (active)	26.3%	18.6%	20.2%	72%	29.3%
Cc1csc(NC(c2ccc(Br)cc2)c2c(C)nc3ccccn23)n1 (stereo unspecified)	75.6%	90.7%	97.7%	88.1%	83.3%	59.8%	117%	97.7%
COc1ccc2c(c1)[nH]c(=O)c1c3cc(C)c(C)cc3cn21	-24.4% (active)	0.0621% (active)	-60.8% (active)	-52.8% (active)	3.58% (active)	-35.9% (active)	15.7%	-87.7% (active)
